Laboratory results as given in PubChem BioAssay (NCI).
This is part of a sample that, as a whole, favours compounds with a hit. Of some 79,000 tested, about 15% had one in any assay. Calls of active or inactive are those of the source. No stated cut-off is given here; in the data, active means growth inhibition above about 70%; inactive means the rest.

Columns and labels:
[1] = NCI Yeast Anticancer Drug Screen. Data for the rad52 strain (AID 147);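 further: 0% = growth of vehicle-treated control cultures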; settings: S. cerevisiae rad52 mutant growth inhibition, active compounds read high
Summary of the method: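 Read-out: growth inhibition versus vehicle-treated controls. Cells were a DNA repair-deficient yeast strain treated with compounds.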

[2] = NCI Yeast Anticancer Drug Screen. Data for the wt1 strain (AID 149);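 further: 0% = growth of vehicle-treated wt1 cultures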; settings: S. cerevisiae wt1 strain (SPY 50644) growth inhibition, active compounds read high
Summary of the method: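 wt1 yeast, compound-treated; % growth inhibition vs vehicle control.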

[3] = NCI Yeast Anticancer Drug Screen. Data for the rad50EPP+ strain (AID 151);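 further: 0% = growth of vehicle-treated control cultures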; settings: S. cerevisiae rad50 mutant strain, active compounds read high
Summary of the method: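 Growth inhibition read against vehicle controls in rad50EPP+ yeast, a strain altered in DNA damage repair, after compound exposure.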

[4] = NCI Yeast Anticancer Drug Screen. Data for the mgt1 strain (AID 153); settings: S. cerevisiae mgt1 mutant growth inhibition, active compounds read high
Summary of the method: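 mgt1 yeast grown with test compound; read-out is growth inhibition versus vehicle-treated cultures.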

[5] = NCI Yeast Anticancer Drug Screen. Data for the rad50 strain (AID 155);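 further: 0% = growth of vehicle-only cultures of the same strain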; settings: S. cerevisiae rad50 strain growth inhibition, active compounds read high
Summary of the method: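 Genetically altered yeast (DNA repair pathway); compound treatment; growth inhibition vs vehicle ctrl.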

[6] = NCI Yeast Anticancer Drug Screen. Data for the mec2-1 strain (AID 157); settings: S. cerevisiae mec2-1 strain, active compounds read high
Summary of the method: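 Yeast mec2-1 mutant treated with compound. Readout: growth inhibition vs vehicle controls.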

[7] = NCI Yeast Anticancer Drug Screen. Data for the rad14 strain (AID 159);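 further: 0% = growth of vehicle-treated control cultures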; settings: S. cerevisiae rad14 strain growth inhibition, active compounds read high
Summary of the method: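 Test compounds were applied to a repair-deficient yeast strain. Its growth was then compared with that of cultures given vehicle alone, and inhibition was expressed relative to those controls.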

[8] = NCI Yeast Anticancer Drug Screen. Data for the CLN2oe strain (AID 163);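 further: 0% = growth of vehicle-only control cultures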; settings: S. cerevisiae CLN2oe strain, active compounds read high
Summary of the method: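 Read-out: yeast growth inhibition, expressed relative to vehicle-only controls. The strain bears an engineered cell-cycle alteration.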

[9] = NCI Yeast Anticancer Drug Screen. Data for the cln2 rad14 strain (AID 165);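 further: 0% = growth equal to vehicle treated cultures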; settings: S. cerevisiae cln2 rad14 strain, active compounds read high
Summary of the method: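 cln2 rad14 yeast strain; compound exposure; growth inhibition read vs vehicle controls.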

[10] = NCI Yeast Anticancer Drug Screen. Data for the bub3 strain (AID 167); settings: S. cerevisiae bub3 mutant strain, active compounds read high
Summary of the method: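 Yeast carrying a defined mutation is treated with each compound, and growth is compared with that of vehicle-exposed cells to give inhibition.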

[11] = NCI Yeast Anticancer Drug Screen. Data for the wt2 strain (AID 169);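 further: 0% = growth of vehicle-treated yeast cultures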; settings: S. cerevisiae wt2 strain growth inhibition, active compounds read high
Summary of the method: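 Read-out: growth inhibition versus vehicle-treated control cultures after compound exposure of the yeast strain.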

[12] = NCI Yeast Anticancer Drug Screen. Data for the sgs1 strain (AID 173);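 further: 0% = growth of vehicle-only control cultures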; settings: S. cerevisiae sgs1 mutant, active compounds read high
Summary of the method: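 Read-out: yeast growth inhibition relative to vehicle controls, following compound exposure of a strain with a defined DNA repair/cell cycle alteration.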

[13] = NCI Yeast Anticancer Drug Screen. Data for the mlh1 rad18 strain (AID 175); settings: S. cerevisiae mlh1 rad18 strain growth inhibition, active compounds read high
Summary of the method: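 Yeast w/ defined DNA-repair lesions; compound exposure; growth vs vehicle controls → % inhibition.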

[14] = NCI Yeast Anticancer Drug Screen. Data for the rad18 strain (AID 177); settings: S. cerevisiae rad18 mutant growth inhibition, active compounds read high
Summary of the method: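 Readout: growth inhibition vs vehicle controls. Cells: genetically altered yeast strain, DNA repair defect.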

[15] = NCI Yeast Anticancer Drug Screen. Data for the sgs1 mgt1 strain (AID 161);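 further: 0% = growth of cultures given vehicle only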; settings: S. cerevisiae sgs1 mgt1 strain, active compounds read high
Summary of the method: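 Genetically altered yeast, compound exposure, growth inhibition relative to vehicle.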

[16] = NCI Yeast Anticancer Drug Screen. Data for the mlh1 strain (AID 171);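 further: 0% = growth of vehicle-treated control cultures of the same strain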; settings: S. cerevisiae mlh1 strain growth inhibition, active compounds read high
Summary of the method: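 Read-out: growth inhibition versus vehicle controls. Strain: engineered yeast with a defined DNA repair or cell cycle defect, compound-treated.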

[17] = at 5.0 µM (retest, dose inferred, filed as 0.5)
[18] = at 50.0 µM (retest, dose inferred, filed as 5.0)

Measured: growth inhibition

CC(C)(CN1CCCCC1)C(=O)/C=C/c1c(Cl)cccc1Cl
inactive: [1]; at 1.2 µM 12% | [1]; at 3.7 µM 35% | [1]; at 11.0 µM 68% | [2]; at 1.2 µM 10% | [2]; at 3.7 µM 15% | [2]; at 11.0 µM 32% | [3]; at 1.2 µM -2% | [3]; at 3.7 µM 0% | [3]; at 11.0 µM 22% | [3]; at 33.0 µM 50% | [3]; at 100.0 µM 47% | [4]; at 1.2 µM 10% | [4]; at 3.7 µM 37% | [5]; at 1.2 µM 11% | [5]; at 3.7 µM 29% | [5]; [17] 2% | [5]; at 11.0 µM 67% | [6]; at 1.2 µM 16% | [6]; at 3.7 µM 20% | [6]; [17] 14% | [6]; at 11.0 µM 51% | [7]; at 1.2 µM 44% | [7]; at 3.7 µM 54% | [8]; at 1.2 µM 30% | [8]; at 3.7 µM 54% | [9]; [17] 55% | [10]; at 1.2 µM 27% | [10]; at 3.7 µM 49% | [10]; [17] 9% | [11]; at 1.2 µM 19% | [11]; at 3.7 µM 28% | [12]; at 1.2 µM 0% | [12]; at 3.7 µM 38% | [13]; [17] 30% | [14]; at 1.2 µM 31% | [14]; at 3.7 µM 57%
active: [1]; at 33.0 µM 98% | [1]; at 100.0 µM 98% | [2]; at 33.0 µM 93% | [2]; at 100.0 µM 97% | [4]; at 11.0 µM 81% | [4]; at 33.0 µM 98% | [4]; at 100.0 µM 99% | [5]; at 33.0 µM 97% | [5]; [18] 99% | [5]; at 50.0 µM 75.8% | [5]; at 100.0 µM 97% | [6]; at 33.0 µM 94% | [6]; [18] 97% | [6]; at 50.0 µM 83.9% | [6]; at 100.0 µM 97% | [7]; at 11.0 µM 92% | [7]; at 33.0 µM 99% | [7]; at 100.0 µM 99% | [8]; at 11.0 µM 79% | [8]; at 33.0 µM 93% | [8]; at 100.0 µM 98% | [9]; [18] 99% | [9]; at 50.0 µM 86.4% | [10]; at 11.0 µM 91% | [10]; at 33.0 µM 98% | [10]; [18] 99% | [10]; at 50.0 µM 88.8% | [10]; at 100.0 µM 98% | [11]; at 11.0 µM 71% | [11]; at 33.0 µM 98% | [11]; at 100.0 µM 98% | [12]; at 11.0 µM 73% | [12]; at 33.0 µM 98% | [12]; at 100.0 µM 98% | [13]; [18] 98% | [13]; at 50.0 µM 87.7% | [14]; at 11.0 µM 89% | [14]; at 33.0 µM 98% | [14]; at 100.0 µM 98%

CCN(CC)CCNc1ccc(C)c2sc3ccc(O)cc3c(=O)c12
inactive: [1]; at 1.2 µM 60% | [2]; at 1.2 µM -7% | [2]; at 3.7 µM -10% | [2]; at 11.0 µM 8% | [3]; at 1.2 µM 37% | [3]; at 3.7 µM 50% | [4]; at 1.2 µM 7% | [4]; at 3.7 µM 27% | [4]; at 11.0 µM 23% | [5]; [17] 52% | [6]; at 1.2 µM -1% | [6]; at 3.7 µM 17% | [6]; [17] 4% | [6]; at 11.0 µM 36% | [15]; [17] 9% | [8]; at 1.2 µM 39% | [8]; at 3.7 µM 33% | [8]; at 11.0 µM 39% | [9]; [17] 12% | [10]; at 1.2 µM -1% | [10]; at 3.7 µM 10% | [10]; [17] -1% | [10]; at 11.0 µM 16% | [11]; at 1.2 µM -20% | [11]; at 3.7 µM -18% | [11]; at 11.0 µM -17% | [16]; at 1.2 µM 45% | [16]; at 3.7 µM 43% | [16]; at 11.0 µM 29% | [12]; at 1.2 µM 23% | [12]; at 3.7 µM 32% | [12]; at 11.0 µM 43% | [13]; [17] 12% | [14]; at 1.2 µM 6% | [14]; at 3.7 µM 5% | [14]; at 11.0 µM 12%
active: [1]; at 3.7 µM 89% | [1]; at 11.0 µM 94% | [1]; at 33.0 µM 98% | [1]; at 100.0 µM 99% | [2]; at 33.0 µM 79% | [2]; at 100.0 µM 99% | [3]; at 11.0 µM 78% | [3]; at 33.0 µM 84% | [3]; at 100.0 µM 98% | [4]; at 33.0 µM 89% | [4]; at 100.0 µM 99% | [5]; at 1.2 µM 72% | [5]; at 3.7 µM 94% | [5]; at 11.0 µM 96% | [5]; at 33.0 µM 98% | [5]; [18] 98% | [5]; at 50.0 µM 90.3% | [5]; at 100.0 µM 99% | [6]; at 33.0 µM 91% | [6]; [18] 98% | [6]; at 50.0 µM 92% | [6]; at 100.0 µM 99% | [15]; [18] 99% | [15]; at 50.0 µM 91.7% | [8]; at 33.0 µM 94% | [8]; at 100.0 µM 99% | [9]; [18] 98% | [9]; at 50.0 µM 90.9% | [10]; at 33.0 µM 91% | [10]; [18] 99% | [10]; at 50.0 µM 91.2% | [10]; at 100.0 µM 99% | [11]; at 33.0 µM 98% | [11]; at 100.0 µM 98% | [16]; at 33.0 µM 86% | [16]; at 100.0 µM 99% | [12]; at 33.0 µM 97% | [12]; at 100.0 µM 99% | [13]; [18] 99% | [13]; at 50.0 µM 91% | [14]; at 33.0 µM 97% | [14]; at 100.0 µM 99%
